# Measured values: article PMC4552634, “A New Set of Chemical Starting Points with Plasmodium falciparum Transmission-Blocking Potential for Antimalarial Drug Discovery” (PLoS ONE, 2015)
# Screen size: about 13,000 compounds; about 3,200 (25%) showed an effect of 50% or more. Some of the results follow.
# Tested on: P. falciparum stage V gametocytes
# Set-up: BacTiter-Glo ATP luminescence viability of purified stage V gametocytes in 384-well plates, per cent inhibition versus DMSO
# Conditions: 48 h, 5 µM; inhibitor
row,Compound,% Inhibition [%]
1,COc1ccc(CNCc2ccc(F)cc2)cc1-c1ccc(OC)c(S(=O)(=O)NCCN2CCCC2)c1 [TCMDC-132295],107
2,COc1ccc(C(=O)N[C@@H](CC(C)C)C(=O)N[C@H](/C=N/NC(=O)c2ccccc2)CCc2ccccc2)cc1OCCN1CCOCC1 [TCMDC-135529],-24.16
3,CC(C)NCc1ccc(-c2cccc(NC(=O)c3ccc(C#N)cc3)c2)cc1 [TCMDC-132638],83.96
4,O=C(Nc1ccccc1F)N(CCCn1ccnc1)Cc1csc(-c2ccc(CNCc3ccccc3)cc2)n1 [TCMDC-141643],22.98
5,Cc1ccc(Cn2cnc3cc(C(=O)Nc4ccc(-c5cccc(CN(C)C)c5)cc4)ccc3c2=O)o1 [TCMDC-132366],91.1
6,O=C(Nc1nc2ccc(Cl)cc2s1)c1csnn1 [TCMDC-125073],-15.98
7,COc1ccc(C2NCCc3c2[nH]c2ccccc32)cc1CN1CCN(c2ccc(F)cc2)CC1 (stereo not drawn) [TCMDC-124340],-3.324
8,Cc1ccccc1-c1cc(=O)c2cc(NC(=O)c3cccs3)ccc2o1 [TCMDC-124947],11.18
9,CCCNCc1ccc(-c2ccc(CN(CC3CCCO3)C(=O)C3CC(=O)c4ccccc43)cc2)nc1 (stereo not shown) [TCMDC-141533],69.47
10,Cc1cc(Br)c(OCCCON2C(N)=NC(N)=NC2(C)C)c(Br)c1 [TCMDC-131365],37.66
11,Cc1cccc(CNc2nc(C)cc(N[C@@H](CC(C)C)C(=O)NCc3cccc(F)c3)n2)c1 [TCMDC-134890],-6.286
12,COc1ccc(S(=O)(=O)N2CCC(NS(=O)(=O)c3ccc(F)cc3)CC2)cc1 [TCMDC-123512],11.24
13,NC(=O)CNC(=O)CCCN=C(N)N [TCMDC-131667],20.86
14,N#Cc1ccc2c(c1)CCN(CCC1CCC(NC(=O)Nc3cnc4ccccc4c3)CC1)C2 (stereo not shown) [TCMDC-139440],3.253
15,CC[C@H]1CN2CC[C@H]1C[C@H]2[C@H](O)c1cc(-c2ccccc2C)nc2ccc(OC)cc12 [TCMDC-141190],15.24
16,C[C@H](Cc1ccc(S(=O)(=O)c2ccc(C[C@@H](C)NC[C@H](O)c3cccc(Cl)c3)cc2)cc1)NC[C@H](O)c1cccc(Cl)c1 [TCMDC-131561],74.46
17,CCC(c1ccccc1)c1nn2c(-c3cccs3)nnc2s1 (stereo not shown) [TCMDC-123825],7.835
18,CC(C)Cc1nc2nc(N)nc(N)c2cc1C(C)C [TCMDC-137930],2.497
19,CC(C)C[C@@H](C(=O)N[C@@H](CCCCNC(=O)OCc1ccccc1)C(=O)Nc1nccs1)[C@H](C)N(O)C=O [TCMDC-137184],-15.37
20,CC[C@H]1CN2CC[C@H]1C[C@H]2[C@H](OC(=O)c1ccccc1)c1cc(C#N)nc2ccc(OC)cc12 [TCMDC-138208],28.19
21,Cc1cc(CN2CCC(N3CC(c4ccccc4)(c4ccccc4)OCC3=O)C2)ccc1O (stereo not shown) [TCMDC-136340],-6.883
22,CCOc1cc(C(C)C)ccc1C1CCN(CCCCNC(=O)c2ccc(NC(=O)c3ccc(Cl)cc3)cc2)CC1 [TCMDC-138385],20.72

row,Compound,% Inhibition [%]
1,COc1ccc(CCCON2C(N)=NC(N)=NC2(C)C)cc1 [TCMDC-131693],15.23
2,CN(C)CCNCc1ccc(-c2ccc(-c3nc4ccc(F)cc4[nH]3)cc2)cc1 [TCMDC-132681],40.34
3,O=C(Nc1ccc(Br)cc1)N1CCC(n2c(-c3ccccc3)nc3cccnc32)CC1 [TCMDC-124743],60.37
4,COc1ccc(OC)c(Cc2cnc3nc(N)[nH]c(=O)c3c2C)c1 [TCMDC-138103],16.49
5,Cc1cc(C(=O)Nc2ccc3c(c2)CCN3C2CCN(Cc3cccc(F)c3F)C2)no1 (stereo not shown) [TCMDC-135079],-28.63
6,CN(C)CCOc1ccc(-c2cc(-c3ccnc(N)n3)c(-c3ccc(Cl)c(O)c3)o2)cc1 [TCMDC-141338],-4.532
7,CCn1ccc2c(N3CCCCS3(=O)=O)cc(C(=O)N[C@@H](Cc3ccccc3)[C@H](O)CNC3CCCCC3)cc21 [TCMDC-135314],53.3
8,CCCCNC[C@@H](O)[C@H](Cc1ccccc1)NC(=O)c1cc2c3c(c1)c(CC)cn3CCS(=O)(=O)N2C [TCMDC-135802],53.96
9,Nc1nc(N)c2cc(S(=O)(=O)c3ccc4ccccc4c3)ccc2n1 [TCMDC-137192],3.776
10,CC(C)(C)c1ccc(-c2ccccc2CNC(=O)c2cccc(O)c2)cc1 [TCMDC-136181],21.07
11,CCCC(=O)Nc1ccc(OCCN(Cc2ccccc2OC(F)(F)F)c2ccc(C(F)(F)F)c(C#N)c2)cc1 [TCMDC-132791],22.95
12,O=C1Nc2cccc3c2C1(CCCCN1CCC(c2c(-c4ccc(F)cc4)[nH]c4ccccc24)CC1)CCC3 (stereo not shown) [TCMDC-140656],74.07
13,CCN(CC)C(=O)C1CCCN(c2cc(C)nc(Nc3ccc(Cl)cc3)n2)C1 (stereo not shown) [TCMDC-132204],-2.665
14,O=C(Nc1cccc(-c2ccc(-c3nc4cc(C(F)(F)F)ccc4[nH]3)s2)c1)c1c[nH]cn1 [TCMDC-136934],63.59
15,CC(C)CNCc1cccc(-c2ccc(CNc3ccc(C(=O)c4ccccc4)cc3)cc2)c1 [TCMDC-140728],10.94
16,CCCCCCCNc1cc(C)nc2ccc(OC)cc12.Cl [TCMDC-137622],19.17
17,O=C(/C=C/c1ccc(Cl)c(Cl)c1)NCCCCCCN1CCN(C(=O)Nc2ccc(Cl)c(C(F)(F)F)c2)CC1 [TCMDC-135836],-47.93
18,Cc1cccc(C(=O)NC(NC(=S)Nc2cc(Cl)ccc2Cl)C(Cl)(Cl)Cl)c1 (stereo not shown) [TCMDC-124254],-20.87
19,CC(C)NCc1ccc(-c2ccc(CN3CCCC(c4ccccc4)C3)cc2)c(C(=O)NC2Cc3ccccc3C2)c1 (stereo not shown) [TCMDC-134700],9.317
20,CCCCNC(=O)[C@H](CC1CCCCC1)NC(=O)c1ccc(O)c(-c2ccc(Cl)c(Cl)c2)c1 [TCMDC-140841],30.41
21,O=C(Nc1cccc(-c2cccc(-c3nc4ccccc4[nH]3)c2)c1)c1ccncc1 [TCMDC-136955],6.238
22,CCc1c[nH]c2c(N3CCCC3=O)cc(C(=O)N[C@@H](Cc3ccccc3)[C@H](O)CNC3CCCCC3)cc12 [TCMDC-135024],43.33

row,Compound,% Inhibition [%]
1,CCOC(=O)c1c(NC(=O)c2ccccc2)sc2c(O)c(CNC3CCCCC3)ccc12 [TCMDC-124070],25.8
2,Cc1cc(C)cc(Oc2c(C(F)(F)F)oc3c(CN4CC(C)OC(C)C4)c(O)ccc3c2=O)c1 (stereo not drawn) [TCMDC-125695],-2.168
3,O=C(COc1ccccc1Cc1ccccc1)Nc1cc(Cl)ccc1-n1cncn1 [TCMDC-125098],-48.08
4,CCc1c(CCNCCCCCCNCc2ccc3c(c2CC)OCO3)ccc(OC)c1OC [TCMDC-132068],92.52
5,CCCc1c(C(=O)NC2CCC(CN3CCC(c4c[nH]c5ccccc45)CC3)CC2)cnn1-c1ccccc1 (stereo not drawn) [TCMDC-139954],89.66
6,Cc1cnc2ccc(NS(=O)(=O)c3ccc4c(Cl)cccc4c3)cc2c1N1CCNCC1 [TCMDC-139558],37.46
7,CNC(=O)COc1cc(C)c(C2CCN(CCCCNC(=O)c3ccc(-c4ccc(C(F)(F)F)cc4)cc3)CC2)cc1C [TCMDC-138846],42.45
8,Cc1cc(NCCC(=O)Nc2ccccc2)nc(NCc2ccccc2C)n1 [TCMDC-134901],2.536
9,CC(=O)Nc1ccc2[nH]cc(C3CCN(CC4CCN(C(=O)/C=C/c5ccc(Cl)c(Cl)c5)CC4)CC3)c2n1 [TCMDC-140112],-22.97
10,Cc1sc(NC(=O)c2ccc([N+](=O)[O-])cc2Cl)c(C(N)=O)c1C [TCMDC-125749],-6.756
11,COc1ccc2nc(-c3ccc(C(=O)NCCCN4CCN(c5cc(Cl)ccc5OC)CC4)cc3OC)[nH]c2c1 [TCMDC-140025],-24.14
12,O=C(/C=C/c1ccc(Cl)c(Cl)c1)N1CCC(CN2CCC(c3c(-c4ccccc4)[nH]c4ccccc34)CC2)CC1 [TCMDC-140653],54.21
13,O=C(C=Cc1cn(-c2ccccc2)nc1-c1ccccc1)N1CCN(c2ccncc2)CC1 [TCMDC-125256],13.7
14,COc1cc(C(=O)N2CCC(CCN3CCC4(CC3)CN(S(C)(=O)=O)c3ccccc34)CC2Cc2ccc(Cl)c(Cl)c2)cc(OC)c1OC (stereo not drawn) [TCMDC-141627],50.03
15,COc1ccc(NC(=O)c2ccc(Br)c(C)c2)cc1N1CCN(CCCCc2ccccc2)CC1 [TCMDC-139035],-7.283
16,Cc1cc(O)c(CN(C)Cc2ccc3c(c2)OCO3)cc1C(C)C [TCMDC-124881],27
17,COc1ccc(CCNCCCCCCNCCc2ccc(OC)c(OC)c2Cl)c(Cl)c1OC [TCMDC-131261],103.5
18,CN(C)CCNCc1nc(-c2ccc3c(Nc4ccc(Cl)cc4F)ccnc3c2)cs1 [TCMDC-138455],16.78
19,Cc1c(CNCCCNc2nc3ccncc3[nH]2)sc(Br)c1Br [TCMDC-140512],32.17
20,COc1ccc2nccc([C@@H](O)CN3CCC(NC(=O)Cn4nc(-c5ccc(C(F)(F)F)cc5)ccc4=O)CC3)c2c1 [TCMDC-141042],-2.454
